Compounds with a hit are over-represented: about 12% of the library has one in this group of screens.
BAZ2B block = inhibitors of human BAZ2B bromodomain; AlphaScreen BAZ2B-H3K14Ac peptide displacement; AID 504333; Q9UIF8; Potency, µM (highest dose often 114 µM), hits mostly inhibitors; actives 4.4% (n = 360,000); note: nearly all actives have a fitted effect of over 60% in size
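Compounds, titrated to a top concentration of 110 uM, were incubated 30 min at room temperature with preformed BAZ2B/acetyl-K14 H3 peptide complex (50 nM each). Proximity signal was measured by AlphaScreen after 20 min with beads.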
G9a inh = blocks human histone lysine methyltransferase G9a | Q96KQ7 | G9a H3K9 monomethylation, AlphaScreen, 2 h | Potency, µM (doses to about 102 µM), hits mostly inhibitors | actives 8.8% (n = 350,000); note: nearly all actives have a fitted effect of over 75% in size
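Compounds were preincubated with 20 nM G9a for 15 min, after which biotinylated H3K9 peptide (500 nM) and SAM (20 uM) started a 2 h room-temperature reaction. Monomethylated product was quantified by antibody-based AlphaScreen chemiluminescence.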
HP1b chromo inh = HP1-beta chromodomain-methylated histone interaction inhibition. P83916. AlphaScreen HP1-beta / biotin-H3K9me3 peptide binding. Potency, µM (series often up to 114 µM), hits mostly inhibitors. actives 0.56% (n = 390,000); note: nearly all actives have a fitted effect of over 70% in size
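Compound inhibition of the preformed complex between 50 nM HP1-beta and 50 nM biotinylated H3K9me3 peptide was read by AlphaScreen. Buffer was PBS pH 7.4 with 0.01% Tween-20. Incubations ran 30 min at room temperature, with 10 ug/mL donor/acceptor beads.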
JMJD2A Tudor inh = blocks the human JMJD2A Tudor domain; O75164; AlphaScreen JMJD2A-Tudor / H3K4me3 peptide binding; Potency, µM (highest dose often 114 µM), hits mostly inhibitors; actives 4.4% (n = 390,000); AID 504339; note: nearly all actives have a fitted effect of over 50% in size
L3MBTL1 inh = inhibitors of human L3MBTL1 | Q9Y468 | AlphaScreen L3MBTL1–H3K9me1 peptide binding | Potency, µM (highest dose often 57.1 µM), most hits filed as inhibitors | actives 0.66% (n = 230,000) | AID 485360; note: nearly all actives have a fitted effect of over 60% in size
Target sequence (Q9Y468 whole entry, looked up): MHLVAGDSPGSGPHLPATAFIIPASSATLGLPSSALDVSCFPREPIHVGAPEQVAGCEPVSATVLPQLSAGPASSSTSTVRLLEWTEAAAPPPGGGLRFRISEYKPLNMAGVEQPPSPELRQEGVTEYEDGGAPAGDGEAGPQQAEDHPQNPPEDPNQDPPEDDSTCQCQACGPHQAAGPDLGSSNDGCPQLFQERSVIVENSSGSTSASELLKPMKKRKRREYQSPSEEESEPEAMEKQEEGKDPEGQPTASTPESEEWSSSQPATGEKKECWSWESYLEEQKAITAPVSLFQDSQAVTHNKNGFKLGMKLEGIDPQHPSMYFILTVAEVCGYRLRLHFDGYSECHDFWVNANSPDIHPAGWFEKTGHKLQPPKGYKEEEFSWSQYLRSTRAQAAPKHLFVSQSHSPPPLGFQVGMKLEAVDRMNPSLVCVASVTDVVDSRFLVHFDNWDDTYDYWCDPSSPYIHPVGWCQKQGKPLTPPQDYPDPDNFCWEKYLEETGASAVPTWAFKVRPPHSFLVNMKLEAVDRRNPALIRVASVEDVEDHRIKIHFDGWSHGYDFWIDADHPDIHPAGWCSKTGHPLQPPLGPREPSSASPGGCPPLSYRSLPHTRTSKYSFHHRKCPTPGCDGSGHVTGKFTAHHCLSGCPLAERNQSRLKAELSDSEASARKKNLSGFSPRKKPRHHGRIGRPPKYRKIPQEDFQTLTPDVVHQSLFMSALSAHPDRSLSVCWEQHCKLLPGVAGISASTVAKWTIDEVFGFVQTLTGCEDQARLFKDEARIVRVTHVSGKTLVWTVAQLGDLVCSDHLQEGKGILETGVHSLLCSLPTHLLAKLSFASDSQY
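AlphaScreen proximity signal between nickel-chelate acceptor and streptavidin donor beads (final 10 ug/mL) reports binding of 50 nM L3MBTL1 to 75 nM biotin-H3 K9me1 peptide; complex incubated with compounds 30 min at room temperature; cefsulodin titration as control.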
Sfp PPTase inh = Sfp phosphopantetheinyl transferase inhibition | Biochemical Sfp PPTase activity, qHTS | Q9F4F7 | Potency, µM, usual class: inhibitors | actives 3.5% (n = 310,000) | AID 1490;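 note: the enzyme is Sfp with the accession as filed and its product quenches rhodamine fluorescence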
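Fluorescence-quenching assay with 15 nM Sfp, 5 uM rhodamine-CoA and 12.5 uM BHQ-2-labelled ybbR peptide in pH 7.6 Hepes/MgCl2 buffer. Enzyme was pre-incubated with compound for 15 min at room temperature. Rate was taken from the 30-min fluorescence change (525/598 nm).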
Hits are given with their value; ! = not active in a repeat; [ ] = dose if it differs, or a comment. Calls come from the whole dose curve; as a rule, active = well fitted curve in the direction sought with a large enough effect; inconclusive = small, poorly fitted or top-dose-only effect, or another doubt; inactive = no such curve, though single readings can be large; an effect the other way counts as inactive or inconclusive.

CN1C(=O)C(=Cc2ccccc2OCc2ccccc2Cl)C(=O)N(C)C1=O was read as BAZ2B block inactive, G9a inh inactive, HP1b chromo inh inactive, JMJD2A Tudor inh inactive, L3MBTL1 inh inactive and Sfp PPTase inh 50µM.
`CC1(C)C(O)CC(O)[C@]2(C)C1CC(=O)[C@]1(C)C2CC[C@@]2(C)C(c3ccoc3)OC(=O)C3OC321` (some centres not stated) gave G9a inh inactive[2.33 µM] and Sfp PPTase inh inactive.
For COc1ccc(NC(=O)CSc2oc(-c3cccs3)nc2S(=O)(=O)c2ccccc2)c(OC)c1 the results were BAZ2B block inactive, G9a inh inconclusive, HP1b chromo inh inconclusive and JMJD2A Tudor inh inconclusive.
Screening COc1cc(C=C2C(=O)NC(=O)NC2=O)ccc1OCc1ccc([N+](=O)[O-])cc1 returned G9a inh 25µM, HP1b chromo inh inactive, JMJD2A Tudor inh 35µM, L3MBTL1 inh inactive and Sfp PPTase inh 32µM.
`COC(=O)C(O)(c1c(C)[nH]n(-c2ccccc2)c1=O)C(F)(F)F` (configuration not stated) gave BAZ2B block inconclusive, G9a inh 32µM, HP1b chromo inh inactive, JMJD2A Tudor inh inactive, L3MBTL1 inh inactive and Sfp PPTase inh inactive.
CC1Cc2c(cnc3c2CN(C)CC3)CO1 (configuration not stated) was read as Sfp PPTase inh inactive.
For CC(N)C(O)c1ccc(O)c(O)c1 (configuration not stated) the results were G9a inh inconclusive and Sfp PPTase inh inactive.
CCN(CC)c1ncnc2c1ncn2[C@@H]1O[C@H](COP(=O)(O)OP(=O)(O)C(Br)(Br)P(=O)(O)O)[C@@H](O)[C@H]1O was read as G9a inh 30µM!.
`CCOc1cc(C=O)ccc1O` gave HP1b chromo inh inactive, JMJD2A Tudor inh inactive and L3MBTL1 inh inactive.
COc1ccc(CNc2oc(-c3cccc4ccccc34)nc2P(=O)(OC)OC)cc1 was read as G9a inh inactive, HP1b chromo inh inactive, JMJD2A Tudor inh inactive and Sfp PPTase inh 50.1µM.
`NC(=O)C1=CN(C2OC(COP(=O)(O)OP(=O)(O)OC[C@H]3O[C@@H](n4cnc5c(N)ncnc54)[C@H](OP(=O)(O)O)[C@@H]3O)C(O)C2O)C=CC1` (some centres not stated) gave G9a inh 11µM.
COC(=O)C12CC3=CC(CC3=O)Cc3ccccc3[C@@H]1CNC2=O (some centres not stated) was read as Sfp PPTase inh inactive.
For CCOP(=S)(OCC)Oc1cc(C)oc(=O)c1 the results were BAZ2B block inconclusive, HP1b chromo inh inactive, JMJD2A Tudor inh inactive, L3MBTL1 inh inactive and Sfp PPTase inh 20µM.
N#Cc1ccc(CN2CCCC3(CCN(C(=O)Oc4ccccc4)CC3)C2)cc1 was read as G9a inh inactive[12.7 µM] and Sfp PPTase inh inactive.
`Cc1nnc(N2CCC(C(=O)NCc3ccc(N(C)C)cc3)CC2)c2nn(-c3ccccc3)c(C)c12` gave BAZ2B block inconclusive, G9a inh inactive, HP1b chromo inh inactive and JMJD2A Tudor inh inconclusive.
Cc1ccccc1OCCN=Cc1c(O)n(C)c(=O)n(C)c1=O was read as BAZ2B block inactive, G9a inh inactive, HP1b chromo inh inactive, JMJD2A Tudor inh inactive, L3MBTL1 inh inactive and Sfp PPTase inh inactive.
For C[Se]C[C@@H](N)C(=O)O the results were BAZ2B block inconclusive, G9a inh 4µM, HP1b chromo inh inactive, JMJD2A Tudor inh 20µM and L3MBTL1 inh inactive.
For COc1ccc(-n2[nH]c3c4c(ncc3c2=O)CCCCC4)cc1 the results were G9a inh inconclusive and Sfp PPTase inh inactive.
Screening COc1ccccc1C(=O)Nc1ccc2nc(SCC(=O)N3CCCc4ccccc43)sc2c1 returned BAZ2B block inactive, G9a inh inactive, HP1b chromo inh inactive and JMJD2A Tudor inh inactive.
Cc1ccc(-c2nc(N3CCOCC3)s[n+]2-c2ccccc2)cc1 was read as BAZ2B block inconclusive, G9a inh 0.89µM, HP1b chromo inh inconclusive, JMJD2A Tudor inh 8.9µM, L3MBTL1 inh inactive and Sfp PPTase inh inconclusive.
For C=CCN(C1=NCCN1)c1c(Cl)cccc1Cl the results were G9a inh inactive and Sfp PPTase inh inactive.
COc1ccc2c3c1O[C@H]1[C@@H](O)C=C[C@H]4C(C2)NCCC341 (some centres not stated) was read as G9a inh inactive and Sfp PPTase inh inactive.
For COC(=O)C1=C(c2cccc(OCc3ccccc3)c2)C[C@@H]2CC[C@H]1N2C(=O)NCc1ccc(N(C)C)cc1 the results were BAZ2B block 10µM, G9a inh inactive[2.33 µM], HP1b chromo inh inconclusive, JMJD2A Tudor inh 20µM and L3MBTL1 inh inconclusive.
Screening COc1ccc(-n2c(/C=C\c3ccccc3F)nc3ccccc3c2=O)cc1OC returned BAZ2B block inactive, G9a inh inactive, HP1b chromo inh inactive and JMJD2A Tudor inh inactive.
For O=C1/C(=C\c2ccc([N+](=O)[O-])cc2)N2CCC1CC2 the results were BAZ2B block inconclusive, G9a inh inconclusive, HP1b chromo inh inactive, JMJD2A Tudor inh inactive, L3MBTL1 inh inactive and Sfp PPTase inh inactive.
For C[C@]12CCC3C(CC[C@]4(O)C[C@@H](O)CC[C@]34C=O)[C@@]1(O)CC[C@@H]2C1=CC(=O)OC1 (some centres not stated) the results were Sfp PPTase inh inactive.
Screening COc1ccc(OC)c(-n2c(O)c(C=NCCN3CCNCC3)c(=O)[nH]c2=S)c1 returned BAZ2B block inactive, G9a inh inactive, HP1b chromo inh inactive, JMJD2A Tudor inh inactive and Sfp PPTase inh inactive.
`O=C1NC(=O)N(Cc2ccco2)C(=O)/C1=C\c1cccn1CCOc1ccc(Cl)cc1` gave BAZ2B block 39.8µM, G9a inh inactive, HP1b chromo inh inactive, JMJD2A Tudor inh inconclusive, L3MBTL1 inh inactive and Sfp PPTase inh 44.7µM.
Screening COc1ccc(N2C(=O)CS(=O)C(c3ccccc3)C2=O)cc1 (configuration not stated) returned BAZ2B block inconclusive, G9a inh 0.71µM, HP1b chromo inh 13µM, JMJD2A Tudor inh 8.9µM, L3MBTL1 inh inconclusive and Sfp PPTase inh 1.6µM.
Screening C=CCn1c(C2CC2)n[nH]c1=S returned BAZ2B block inactive, G9a inh 44.7µM, HP1b chromo inh inactive, JMJD2A Tudor inh inconclusive, L3MBTL1 inh inactive and Sfp PPTase inh inactive.
Screening Oc1cc2c(cc1O)[C@H]1c3ccccc3CN[C@@H]1CC2 returned BAZ2B block inconclusive, G9a inh 2.5µM and Sfp PPTase inh 32µM.
